# From PubChem BioAssay (NCATS)
# Inconclusive results are not listed. A number with no mark means an inactive call. The source made the active and inactive calls. Unless noted, calls follow the shape of the dose curve; as a rule, active = well fitted curve in the direction sought with a large enough effect; inconclusive = small, poorly fitted or top-dose-only effect, or another doubt; inactive = no such curve, though single readings can be large; an effect the other way counts as inactive or inconclusive.
# Test system: not listed separately
# Test: Counterscreen qHTS for small molecule stabilizers of the endoplasmic reticulum resident proteome: GLuc-NoTag assay (AID 1508627); also: potency is read from the fitted curve at half-maximal effect;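 as to activity change, negative = inhibition: 0% = thapsigargin alone and -100% = DMSO vehicle control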
# Conditions: Gaussia luciferase NoTag secretion counterscreen, luminescence, thapsigargin 100 nM for final 4 h; series mostly up to 76.4 µM; activity change, negative = inhibition: at the top concentration
# Outline: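 Secreted GLuc lacking the SERCaMP modification is measured in SH-SY5Y cells exposed to compound for 19 h and then to thapsigargin (100 nM, 4 h) to deplete ER calcium; hits retested at 11 concentrations, up to 76.6 uM.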
SMILES,Potency,"activity change, negative = inhibition [%]"
Fc1ccc(C(OCCN2CCN(CCCc3ccccc3)CC2)c2ccc(F)cc2)cc1,44.7 µM (active),
CC(C)CC(N(C)C)C1(c2ccc(Cl)cc2)CCC1 (stereo not drawn),,11.8
CCN(CC)CCOC(=O)C(O)(c1ccccc1)c1ccccc1,,-6.43

# Test system: not listed separately
# Test: Confirmatory qHTS for small molecule stabilizers of the endoplasmic reticulum resident proteome: Secreted ER Calcium Modulated Protein (SERCaMP) assay (AID 1508628); also: % is scaled to controls: 0 for no effect and ±100 for the full control effect; nearly all actives have a fitted effect of over 40% in size
# Conditions: SERCaMP secreted luciferase ER calcium/proteostasis reporter; series mostly up to 76.3 µM; activity change, negative = decrease: at the top concentration
# Outline: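 Reporter secretion upon ER calcium depletion (100 nM thapsigargin, 4 h, 37C) is measured as medium luminescence with coelenterazine, after 16 h compound pretreatment of SH-SY5Y-GLuc-SERCaMP cells; primary at three concentrations up to 38.3 uM, follow-up at 11 (up to 76.6 uM).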
row,SMILES,"activity change, negative = decrease [%]"
1,COC[C@@H](NC(C)=O)C(=O)NCc1ccccc1,-11.7
2,CC(C)CC(N(C)C)C1(c2ccc(Cl)cc2)CCC1 (stereo not drawn),28
3,CCN(CC)CCOC(=O)C(O)(c1ccccc1)c1ccccc1,6.3

# Test system: not listed separately
# Test: Primary qHTS for small molecule stabilizers of the endoplasmic reticulum resident proteome: Secreted ER Calcium Modulated Protein (SERCaMP) assay (AID 1508630); also: % is scaled to controls: 0 for no effect and ±100 for the full control effect
# Conditions: SH-SY5Y GLuc-SERCaMP (Gaussia luciferase released on ER calcium loss) secretion, thapsigargin, luminescence; series mostly up to 38.4 µM; activity change, negative = inhibition: at the top concentration
# Outline: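 The SH-SY5Y reporter protocol was run at 3 concentrations up to 38.3 uM (primary) or 11 concentrations (follow-up): 16 h compound, 100 nM thapsigargin for 4 h, then extracellular luciferase luminescence.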
SMILES,"activity change, negative = inhibition",outcome
CC[N+](CC)(CC)CC,-29.9%,
NCCc1cc(O)c(O)cc1O,-33.7%,
Fc1ccc(C(OCCN2CCN(CCCc3ccccc3)CC2)c2ccc(F)cc2)cc1,,inactive
COC[C@@H](NC(C)=O)C(=O)NCc1ccccc1,40.1%,
CC(C)CC(N(C)C)C1(c2ccc(Cl)cc2)CCC1 (stereo not drawn),72.1%,
CC(=O)[C@H]1CC[C@H]2[C@@H]3CC[C@H]4C[C@](C)(O)CC[C@]4(C)[C@H]3CC[C@]12C,-4.06%,
NN=C(N)N,,inactive
O=C(NC(O)C(Cl)(Cl)Cl)NC(O)C(Cl)(Cl)Cl (stereo not drawn),-21.8%,
c1ccc(C2CC2)c(OCC2=NCCN2)c1,,inactive
COc1ccccc1N1CCNCC1,-24.7%,
CCCN1CCC[C@@H]2Cc3[nH]ncc3C[C@H]21,,inactive
CN(C)CCc1ccc(O)cc1,,inactive
O=C(O)c1ccc2[nH]cc(CCCCN3CC=C(c4ccccc4)CC3)c2c1,-3.5%,
COC[C@H]1OC(=O)c2coc3c2[C@@]1(C)C1=C(C3=O)C2CCC(=O)[C@@]2(C)C[C@H]1OC(C)=O (stereo partly drawn),,inactive
C#CCOC(C(=O)OCCN(C)C)(c1ccccc1)c1ccccc1,-27.4%,
Cc1ccc(S(=O)(=O)N[C@@H](CCCCN)C(=O)CCl)cc1,,inactive
CC1OC(C)OC(C)O1 (stereo not drawn),-23.9%,
Clc1cccc(N2CCNCC2)c1,-22%,
CCN(C(C)=O)c1cccc(-c2ccnc3c(C#N)cnn23)c1,8.52%,
CC(C)=CCOc1c2occc2cc2ccc(=O)oc12,,inactive
O=C1NCN(c2ccccc2)C12CCN(CC1COc3ccccc3O1)CC2 (stereo not drawn),,inactive
CNCC(O)c1ccc(O)cc1 (stereo not drawn),,inactive
CC(=O)[C@H]1CC[C@H]2[C@@H]3CC[C@H]4C[C@H](O)CC[C@]4(C)[C@H]3C(=O)C[C@]12C,,inactive
CCC1(C2=NCCN2)Cc2ccccc2O1 (stereo not drawn),,inactive
c1ccc2c(c1)OCC(C1=NCCN1)O2 (stereo not drawn),,inactive
NP(N)(=O)NC(=O)c1ccc(F)cc1,,inactive
O=C(O)C(=O)c1cn(Cc2ccccc2)c2ccc(-c3ccc(OC(F)(F)F)cc3)cc12,-86.7%,
Cc1ccc2c(c1)C1CN(C)CCC1N2 (stereo not drawn),22.7% [at 21.6 µM],
CC(O)(CS(=O)(=O)c1ccc(F)cc1)C(=O)Nc1ccc(C#N)c(C(F)(F)F)c1 (stereo not drawn),82.6%,
Cc1cccc(C)c1NC(=O)CN1CCCC1=O,,inactive

# Test system: not listed separately
# Test: A High-Content qHTS Against Drug Library for the Identification of Small Molecules that Inhibit DYT1 Early Onset Primary Dystonia-Associated Cell Pathology (AID 1645839; calls by dose curve)
# Conditions: HEK293 Flp-In EGFP-delE TorsinA, punctate imaging, 48 h; series mostly up to 46.1 µM; % pathology change, negative = correction: at the top concentration
# Outline: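 Induced EGFP-delE TorsinA cells are imaged after 48 h of compound treatment. Punctate fusion-protein distribution gives the %pathology value, while nuclei counts flag toxicity. Wild-type EGFP-hTOR1A cells define the normal pattern.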
row,SMILES,"% pathology change, negative = correction"
1,CC[N+](CC)(CC)CC,1.79%
2,NCCc1cc(O)c(O)cc1O,9.46%
3,COC[C@@H](NC(C)=O)C(=O)NCc1ccccc1,2.84%
4,CC(C)CC(N(C)C)C1(c2ccc(Cl)cc2)CCC1 (stereo not drawn),10.5%
5,CC(=O)[C@H]1CC[C@H]2[C@@H]3CC[C@H]4C[C@](C)(O)CC[C@]4(C)[C@H]3CC[C@]12C,2.05%
6,NN=C(N)N,0.293%
7,O=C(NC(O)C(Cl)(Cl)Cl)NC(O)C(Cl)(Cl)Cl (stereo not drawn),1.84%
8,c1ccc(C2CC2)c(OCC2=NCCN2)c1,-3.57%
9,N#CC(C#N)=Cc1ccc(O)c(O)c1,-9.19%
10,COc1ccccc1N1CCNCC1,0.338%
11,CCCN1CCC[C@@H]2Cc3[nH]ncc3C[C@H]21,11%
12,CN(C)CCc1ccc(O)cc1,14.7%
13,O=C(O)c1ccc2[nH]cc(CCCCN3CC=C(c4ccccc4)CC3)c2c1,-4.42%
14,C#CCOC(C(=O)OCCN(C)C)(c1ccccc1)c1ccccc1,5.55%
15,CCN(CC)CCOC(=O)C(O)(c1ccccc1)c1ccccc1,4.65%
16,Cc1ccc(S(=O)(=O)N[C@@H](CCCCN)C(=O)CCl)cc1,-0.608%
17,CC1OC(C)OC(C)O1 (stereo not drawn),14.4%
18,Clc1cccc(N2CCNCC2)c1,1.45%
19,CCN(C(C)=O)c1cccc(-c2ccnc3c(C#N)cnn23)c1,-22.4%
20,CC(C)=CCOc1c2occc2cc2ccc(=O)oc12,-0.31%
21,O=C1NCN(c2ccccc2)C12CCN(CC1COc3ccccc3O1)CC2 (stereo not drawn),-16.9%
22,CNCC(O)c1ccc(O)cc1 (stereo not drawn),3.5%
23,CC(=O)[C@H]1CC[C@H]2[C@@H]3CC[C@H]4C[C@H](O)CC[C@]4(C)[C@H]3C(=O)C[C@]12C,-26%
24,CCC1(C2=NCCN2)Cc2ccccc2O1 (stereo not drawn),-4.81%
25,NP(N)(=O)NC(=O)c1ccc(F)cc1,13.1%
26,Cc1ccc2c(c1)C1CN(C)CCC1N2 (stereo not drawn),-14.7% [at 19.1 µM]
27,Cc1cccc(C)c1NC(=O)CN1CCCC1=O,5.26%

# Biological target: Cytochrome P450 2D6 (Homo sapiens) (UniProt P10635)
# Test: Cytochrome P450 family 2 subfamily D member 6 (CYP2D6) small molecule antagonists: luciferase biochemical (cell-free) qHTS assay (AID 1645840; active = well fitted curve in the direction sought with a large enough effect in the repeat runs; an effect the other way counts as inactive or inconclusive; also: nearly all actives have a fitted effect of over 55% in size; also: potency is read from the fitted curve at half-maximal effect; as to activity change, negative = inhibition: % is scaled to controls: 0 for no effect and ±100 for the full control effect)
# Conditions: P450-Glo CYP2D6 enzyme, luciferin luminescence, 1 h; series mostly up to 57.4 µM; activity change, negative = inhibition: at the top concentration
# Outline: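 P450-Glo CYP2D6 system: proluciferin substrate converted by enzyme to luciferin, read by luminescence proportional to activity. Enzyme-substrate mix with compound 10 min at room temperature, then NADPH regeneration 1 h before detection reagent.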
# Chain of Cytochrome P450 2D6 (Homo sapiens) (P10635 whole entry, looked up): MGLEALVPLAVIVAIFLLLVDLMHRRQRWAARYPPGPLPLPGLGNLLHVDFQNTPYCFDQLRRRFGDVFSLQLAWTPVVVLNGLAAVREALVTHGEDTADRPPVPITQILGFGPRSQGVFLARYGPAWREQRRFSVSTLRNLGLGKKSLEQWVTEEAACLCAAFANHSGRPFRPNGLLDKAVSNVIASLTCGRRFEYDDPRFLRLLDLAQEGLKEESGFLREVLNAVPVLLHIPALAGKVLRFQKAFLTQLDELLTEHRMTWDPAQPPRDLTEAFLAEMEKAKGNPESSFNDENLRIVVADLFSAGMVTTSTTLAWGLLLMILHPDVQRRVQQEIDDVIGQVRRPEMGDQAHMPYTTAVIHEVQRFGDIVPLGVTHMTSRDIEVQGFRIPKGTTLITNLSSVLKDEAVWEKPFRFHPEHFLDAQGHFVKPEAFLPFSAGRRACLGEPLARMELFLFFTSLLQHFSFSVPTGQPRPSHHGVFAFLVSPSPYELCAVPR
SMILES,"activity change, negative = inhibition [%]",Potency
CC[N+](CC)(CC)CC,-0.317,
NCCc1cc(O)c(O)cc1O,-19.9,
COC[C@@H](NC(C)=O)C(=O)NCc1ccccc1,2.53,
CC(C)CC(N(C)C)C1(c2ccc(Cl)cc2)CCC1 (stereo not drawn),,4.36 µM (active)
CC(=O)[C@H]1CC[C@H]2[C@@H]3CC[C@H]4C[C@](C)(O)CC[C@]4(C)[C@H]3CC[C@]12C,,1.23 µM (active)
NN=C(N)N,5.92,
O=C(NC(O)C(Cl)(Cl)Cl)NC(O)C(Cl)(Cl)Cl (stereo not drawn),4.21,
c1ccc(C2CC2)c(OCC2=NCCN2)c1,,4.36 µM (active)
COc1ccccc1N1CCNCC1,1.31,
CCCN1CCC[C@@H]2Cc3[nH]ncc3C[C@H]21,-22.1,
CN(C)CCc1ccc(O)cc1,-0.396,
O=C(O)c1ccc2[nH]cc(CCCCN3CC=C(c4ccccc4)CC3)c2c1,,15.5 µM (active)
C#CCOC(C(=O)OCCN(C)C)(c1ccccc1)c1ccccc1,,1.55 µM (active)
CCN(CC)CCOC(=O)C(O)(c1ccccc1)c1ccccc1,,5.49 µM (active)
Cc1ccc(S(=O)(=O)N[C@@H](CCCCN)C(=O)CCl)cc1,,17.2 µM (active)
CC1OC(C)OC(C)O1 (stereo not drawn),6.13,
Clc1cccc(N2CCNCC2)c1,,8.71 µM (active)
CCN(C(C)=O)c1cccc(-c2ccnc3c(C#N)cnn23)c1,-0.435,
CC(C)=CCOc1c2occc2cc2ccc(=O)oc12,,0.871 µM (active)
O=C1NCN(c2ccccc2)C12CCN(CC1COc3ccccc3O1)CC2 (stereo not drawn),,0.0245 µM (active)
CNCC(O)c1ccc(O)cc1 (stereo not drawn),-14.8,
c1ccc2c(c1)OCC(C1=NCCN1)O2 (stereo not drawn),,19.5 µM (active)
NP(N)(=O)NC(=O)c1ccc(F)cc1,2.46,
Cc1ccc2c(c1)C1CN(C)CCC1N2 (stereo not drawn),,4.25 µM (active)
Cc1cccc(C)c1NC(=O)CN1CCCC1=O,6.24,
